High-throughput results: PubChem BioAssay, National Center for Advancing Translational Sciences (NCATS)
VACV mCherry inh – inhibitors of vaccinia virus infection (mCherry reporter signal) | Vaccinia virus mCherry reporter infection, fluorescence | Potency, µM (doses to about 36.5 µM), without a hit: top-dose activity change, negative = inhibition, most hits filed as inhibitors | actives 0.63% (n = 310,000) | AID 720579; calls by dose curve; tested in A549 cells; further: potency means the concentration at half of the fitted maximal effect; nearly all actives have a fitted effect of over 35% in size
HCMV inh – inhibitors of human cytomegalovirus | HFF cells, HCMV-luciferase reporter, 72 h; hits give low values | activity change, negative = inhibition, % at 57.5 µM | actives 4.5% (n = 410,000); in the data active means activity change below about -60%; inconclusive means no clear call, values can overlap the other calls; inactive means above about -39%
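After 16 h attachment at 37C, HFF cells received test compound and HCMV-luciferase (1 PFU/cell); reporter luminescence read 72 h later, data normalized against buffer-only and known inhibitor Salinomycin.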
VACV Venus inh – inhibitors of vaccinia virus (Venus reporter); Vaccinia virus Venus reporter expression, fluorescence; Potency, µM (series often up to 36.5 µM), without a hit: at the highest dose activity change, negative = inhibition, usual class: inhibitors; actives 0.46% (n = 330,000); calls by dose curve; tested in A549 cells; further: potency means the concentration at half of the fitted maximal effect; nearly all actives have a fitted effect of over 30% in size
FMDV antiviral – foot and mouth disease virus antiviral activity; actives 1.2% (n = 410,000); AID 1159524; Potency, µM (series often up to 57.9 µM), inactives show at the top dose activity change, negative = inhibition, hits mostly inhibitors; FMDV antiviral cell-based qHTS; calls by dose curve; tested in HEK293T cells; further: read-out not given here; potency means the concentration at half of the fitted maximal effect; nearly all actives have a fitted effect of over 45% in size
HCV inh – blocks hepatitis C virus. Huh7.5.1 HCVcc-Cre infection, luciferase reporter, 44 h. Potency, µM (series often up to 41.8 µM), for the others: at the top dose activity change, negative = inhibition, hits mostly inhibitors. actives 3.4% (n = 340,000). AID 651820; active means well fitted inhibition curve with a large enough effect; inconclusive means small, poorly fitted or top-dose-only effect, or another doubt; inactive means no such curve, though single readings can be large or run the other way; further: potency means the concentration at half of the fitted maximal effect
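Cells (1,000/well) were plated 4 h before compound, then infected with HCVcc-Cre virus (~0.5 moi). After 44 h further culture, infection was read as luciferase luminescence following a 15 min substrate incubation at room temperature.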
Active calls of the source: *; i = inactive; ? = inconclusive; · = no result given; [ ] = dose if it differs, or a comment. In the library only some 7.3% were active in any assay of this set; here they are far more common. On the % scale 0 is the no-effect control and ±100 the full control effect.

SMILES | VACV mCherry inh | HCMV inh | VACV Venus inh | FMDV antiviral | HCV inh
O=C(NCc1ccco1)c1ccc2c(c1)N(Cc1ccccc1)C(=O)c1ccccc1S2(=O)=O | -10% | -20 | -6% | -9% | ·
CN(C(=O)CSc1nc2ccc(NC(=O)c3ccc(F)cc3)cc2s1)c1ccccc1 | -13% | -81* | -28% | ? | ·
COc1ccc(Cn2c(=O)c3oc4ccccc4c3n(Cc3ccccc3)c2=O)cc1 | -3% | -28 | -2% | -25% | ·
COc1ccc2nc(SCC(C)=O)c(C#N)cc2c1 | i | 27 | -19% | -35% | ?
O=C(NCC1CCCCC1)c1cc2ccccc2cc1O | ? | -75* | -24% | 3% | 13µM*
COc1cccc(CNC(=O)c2oc3c(c2C)-c2nn(Cc4cccc(Cl)c4)cc2CC3)c1OC | -14% | 46 | -9% | -18% | ·
COc1ccc(CNC(=O)CSCc2ccc(C)cc2)c(OC)c1 | -3% | 5 | -3% | -8% | ·
Clc1cccc(N2CCN(CCCN3CCN(c4ccccc4)CC3)CC2)c1 | ? | ? | -8% | -23% | 11µM*
Fc1cccc(Cl)c1Cn1c(-c2cccs2)nc2ccccc21 | -7%[7.34 µM] | -63* | -6%[7.34 µM] | 0% | ·
COc1ccccc1NC(=O)Cc1noc(CSc2cc(C)c3ccccc3n2)n1 | · | -32 | · | -12% | 11µM*
CCC(=O)N1CCN(c2ccc(NC(=O)c3ccc([N+](=O)[O-])o3)cc2)CC1 | ? | -98* | ? | 1% | ?
Cc1cc(NC(=O)COn2nnc3ccc(S(C)(=O)=O)cc32)ccc1Br | · | ? | · | -25% | 10µM*
CC1CCc2c(sc(NC(=O)c3cccs3)c2C(=O)O)C1 (configuration not stated) | · | -79* | · | 23% | ?
CC(=O)Oc1cccc(N2C(=O)c3ccc(C(=O)O)cc3C2=O)c1 | · | ? | · | -22% | 11%
Cc1cc2nccc(-c3ccc(OCCCF)cc3)n2n1 | · | -61* | · | -16% | ?
Cc1nc(S(=O)(=O)N2CCOCC2)c(C#N)c(C)c1Cl | -17% | -105* | -6% | -5% | -9%
COc1ccc(C2=Nn3c(nnc3-c3ccccc3)SC2)cc1OC | · | 4 | · | -8% | -5%
Nc1nccnc1C(=O)OCC(=O)C12CC3CC(CC(C3)C1)C2 | -4% | -8 | 0% | -11% | -9%
COc1ccc(N(C(=O)CCl)C(C(=O)NCCc2ccccc2)c2cccs2)cc1Cl (configuration not stated) | ? | -103* | 10µM* | 20µM* | 0.56µM*
C[C@@H]1CC(=O)N(C)[C@H](c2ccccc2)[C@H]1S(=O)(=O)c1ccccc1 | · | -8 | · | · | ·
Cc1cccc(OS(=O)(=O)NC(=O)OCC2CCCN3CCCCC23)c1 (configuration not stated) | -9% | -14 | -11% | 32µM* | 9%
CCN1C(C(=O)c2ccccc2)=C(OC(=O)c2ccc(Cl)cc2)c2ccccc2S1(=O)=O | -30% | -77* | -18% | -2% | ·
COc1ccc(C(=O)N2CCC[C@@]3(CCN(Cc4ccc(C#N)cc4)C3)C2)cc1 | · | · | · | -19% | ·
N#C/C(=C\c1ccncc1)c1ccccn1 | -26% | -78* | -24% | -5% | ?
CC(C)c1ccc(C2=CC(c3cccc(Cl)c3)n3c(nc4ccccc43)N2)cc1 (configuration not stated) | -6%[7.34 µM] | -63* | 20%[7.34 µM] | -75% | ·
SMILES | VACV mCherry inh | HCMV inh | VACV Venus inh | FMDV antiviral | HCV inh
Cc1ccccc1Cn1ccc(=NCc2ccccc2)cc1 | i | -98* | -1% | 1% | 26%
FC(F)(F)c1cnc(NNC(=S)Nc2ccc(Cl)cc2)c(Cl)c1 | ? | -99* | ? | -26% | ?
O=S(=O)(NCCc1csc(-c2cccnc2)n1)c1cc(F)ccc1F | -17% | -61* | -16% | 40% | -17%
C[C@H](NC(=O)/C(C#N)=C/c1ccc(O)c(O)c1)c1ccccc1 | · | · | · | 54% | ·
COCC(=O)Oc1c(Sc2ccccc2[N+](=O)[O-])c(C)nn1C(C)(C)C | i | -101* | -6% | -10% | 9%
O=C(CN1CCCN(Cc2ccccc2Cl)S1(=O)=O)Nc1ccc2c(c1)OCCO2 | -4% | -8 | 0% | 14% | ·
COc1ccc(NC(=O)Nc2sc3nc4n(c(=O)c3c2C)CCC(C)CC4)cc1OC (configuration not stated) | -16% | ? | -8% | -15% | ·
CSc1ccc(CCNC(=O)C2CCCN(S(=O)(=O)N(C)c3ccc(F)cc3)C2)cc1 (configuration not stated) | -7% | ? | -22% | 35µM* | ·
CC(=O)c1cc2c(cc1NC(=O)Cn1nc(-c3ccc(C)cc3)ccc1=O)OCO2 | ? | -16 | -4% | -4% | 11µM*
CN(C)c1cccc(-c2nnc(SCC(=O)NCc3ccco3)n2C)c1 | -6% | · | -25% | · | ·
CC(=O)NN=C1CCC(c2ccccc2)CC1 (configuration not stated) | -8% | -21 | -19% | -14% | 8%
Cc1cc(C)c2nc(SCC(=O)N3CC(=O)Nc4ccccc43)c(C#N)cc2c1 | ? | -88* | ? | ? | 7.9µM*
Cn1c(=O)n(CC(=O)OCc2ccccc2)c(=O)c2c1nc1n2CCCN1C1CCCCC1 | · | -34 | -18% | 28µM* | 4%
COc1ccc(C(=O)N2CCN(c3nc4ccccc4o3)CC2)cc1OC | i | ? | -14% | ? | 11µM*
CCc1c(-c2cccc(OC)c2)ncn1Cc1cccc(-c2ccccc2)c1 | -18% | ? | ? | 32µM* | ·
CCNc1nc(NC(C)C)nc(N(C#N)CCOc2ccccc2)n1 | i | 54 | -22% | -35% | 22µM*
Cc1oc(-c2ccc(C(=O)N(C)Cc3ccccc3)cc2)nc1CN1CCc2ccccc21 | -27% | ? | -25% | ? | ·
Cc1c(OCC(=O)N2CCC(C(N)=O)CC2)ccc2c3c(c(=O)oc12)CCC3 | 13% | 21 | -2% | -3% | 9%
CC(Cl)C(=O)c1c[nH]c2ccccc12 (configuration not stated) | -27% | -67* | -14% | -12% | -8%
COc1ccc([N+](=O)[O-])cc1NC1C2CC3CC(C2)CC1C3 (configuration not stated) | · | -35 | · | -17% | -14%
CC(C)c1ccc(C2=CC(c3cccc(Cl)c3)n3ncnc3N2)cc1 (configuration not stated) | -9% | 4 | 1% | -14% | ·
O=S1(=O)c2ccc(Br)cc2OC[C@H](c2ccccc2)N1Cc1ccccc1 | · | -3 | · | · | ·
CC(C)c1nc(SCC(=O)Nc2ccc(N(C)C)cc2)c2ccccc2n1 | · | -77* | · | ? | ?
FC(F)(F)c1ccc(-c2nc3ccccc3s2)cc1 | i | ? | 3% | -5% | ·
